Source: PubChem BioAssay (several laboratories)
Hits are enriched below; roughly 2.3% of the tested compounds scored in any of these assays.
Rin1-Abl PPI inh – blocks binding of human Rin1 to Abl | P00519+Q13671 | 360,000 compounds, 0.4% hits | inhibition, % at 7.35 µM | TR-FRET Rin1/Abl binding, biochemical; in the data active means inhibition above about 5%, passing the limit was not always enough
Calb FLC – C. albicans growth modulation with fluconazole; 300,000 compounds, 0.57% hits; growth inhibition, % (test concentration not listed); C. albicans CaCi-2 (fluconazole-resistant clinical isolate) + fluconazole, Alamar Blue growth, 48 h;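 active means growth inhibition above about 58% in most replicates, limit read from the data, passing the limit was not always enough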;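 further: all wells also contain fluconazole at 8 µg/ml as a sub-toxic cotreatment; 0% = median of DMSO wells and 100% = median of geldanamycin control wells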
IDE act – IDE (human) activation, cell-based | HEK cells, FAbeta-B cleavage, fluorescence polarization; 0% vehicle, 100% cell-free pure enzyme wells | AID 493087 | activation, % at 5.96 µM | P14735 | 340,000 compounds, 0.073% hits;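 active means activation above the mean of all tested compounds plus 3 SD, set per screening campaign, cut at about 17% in these data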
TPT1 inhibitor – inhibitors of Candida albicans tRNA 2'-phosphotransferase TPT1 | recombinant caTPT1, FP RNA substrate dephosphorylation | inhibition, % at 5 µM | 300,000 compounds, 0.81% hits;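 active means inhibition above the mean of all tested compounds plus 3 SD, set per screening campaign, cut at about 24% in these data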;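 further: plate controls were DMSO alone for no effect and ferristatin control at 100 nM for full effect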
Rpn11 block – Rpn11 (human) deubiquitinase inhibition; O00487; human 26S proteasome, Ub4-pepOG fluorescence polarization; 20S core pre-blocked with epoxomicin; inhibition, % at 20 µM; 360,000 compounds, 0.59% hits; AID 588493;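 active means inhibition at 20 µM, scaled to each plate's controls, above about 33%, limit read from the data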
Target sequence (O00487 whole entry, looked up): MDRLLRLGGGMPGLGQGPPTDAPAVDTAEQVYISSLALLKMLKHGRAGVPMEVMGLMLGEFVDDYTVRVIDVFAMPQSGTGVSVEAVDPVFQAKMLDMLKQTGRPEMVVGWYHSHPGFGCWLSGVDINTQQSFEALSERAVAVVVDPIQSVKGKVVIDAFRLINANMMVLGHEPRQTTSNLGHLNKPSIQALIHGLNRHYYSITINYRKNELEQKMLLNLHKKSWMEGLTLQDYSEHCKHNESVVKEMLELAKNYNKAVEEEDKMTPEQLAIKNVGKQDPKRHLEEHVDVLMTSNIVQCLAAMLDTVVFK
IDE cell inh – inhibitors of human insulin-degrading enzyme in cells. P14735. HEK cells, FAbetaB cleavage, fluorescence polarization. inhibition, % at 5.59 µM. 320,000 compounds, 0.41% hits;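 active means percent inhibition above the average of all tested compounds plus 3 SD, set per screening campaign, cut at about 16% in these data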;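 further: IDE supplied by intact live HEK cells; FP after avidin binding of uncleaved biotin substrate so inhibition keeps polarization high; 0% = DMSO wells and 100% = 60 µM reference IDE inhibitor Ii1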
TPT1 inh confirm – confirmation of Candida albicans TPT1 inhibitors; shares compounds with TPT1 inhibitor; recombinant caTPT1, fluorescence polarization, RNase T1 coupled; inhibition, % at 5 µM; 2,400 compounds, 74% hits; AID 2149;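 active means inhibition above the primary screen limit, the mean inhibition of all tested compounds plus 3 SD, cut at about 25% in these data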
RNase T1 inh – blocks Aspergillus oryzae RNase T1, a TPT1 counter-screen; 2,400 compounds, 83% hits; shares compounds with TPT1 inhibitor; inhibition, % at 5 µM; AID 2153; RNase T1 cleavage, fluorescence polarization, 1536-well;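 active means inhibition above the solvent-only control well mean plus 3 SD, limit set per screening run, cut at about 23% in these data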;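 further: plate controls were DMSO wells with enzyme for no effect and wells without RNase T1 for full effect; inhibitors block cleavage so intact labeled substrate keeps polarization high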
Target sequence (P00651 whole entry, looked up): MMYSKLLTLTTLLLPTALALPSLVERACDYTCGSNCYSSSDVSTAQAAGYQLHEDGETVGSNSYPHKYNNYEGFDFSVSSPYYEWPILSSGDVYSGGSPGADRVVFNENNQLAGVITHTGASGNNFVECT
Numbers without * were called inactive; nt = not tested or not shown; + = active, no number.

SMILES | Rin1-Abl PPI inh | Calb FLC | IDE act | TPT1 inhibitor | Rpn11 block | IDE cell inh | TPT1 inh confirm | RNase T1 inh
O=c1c(/C=C(\O)c2ccc(F)cc2)nc2ccccc2n1-c1ccccc1 | 3 | -5 | -2 | 62* | nt | 2 | 79* | 75*
CC(=O)Nc1sc(/C(C#N)=C\c2cccc(Cl)c2)nc1-c1ccc(C)cc1 | 4 | 20 | -8 | 36* | nt | 8 | 36* | 48*
Cc1ccc(C(=O)Cn2nc(C)c([N+](=O)[O-])c2C)c(C)c1 | 0 | -5 | 0 | 1 | -4 | 4 | nt | nt
O=C1NC2(CCCCCC2)C(=O)N1Cc1ccccc1F | 0 | 2 | -1 | -2 | -4 | -1 | nt | nt
Cc1ccc2c(c1)C1(C(=O)N2C)N2CC3(C)CN1CC(C)(C2)C3=O (configuration not stated) | -3 | -1 | 2 | 64* | -6 | 3 | -1 | 0
Cn1cccc1/C=C1\SC(=S)N(Nc2ccccc2)C1=O | -4 | 7 | -7 | 42* | nt | 3 | 72* | 87*
COc1ccc(C(=O)/C=C/Nc2ccc(S(=O)(=O)Nc3cc(OC)nc(OC)n3)cc2)c(OC)c1 | -3 | -1 | 8 | 36* | 30 | -1 | 39* | 50*
NC(=O)c1cc2cc(Cl)ccc2oc1=O | 0 | -7 | -6 | 0 | 9 | 2 | nt | nt
Cc1ccc(-c2csc(NC(=O)CSc3nc4ccccc4c(=O)n3CCCN(C)C)n2)cc1 | 0 | 27 | -2 | -2 | 9 | 1 | nt | nt
COc1ccc(-c2csc(NC(=O)c3ccc(S(=O)(=O)N4CCc5ccccc5C4)cc3)n2)cc1 | -2 | -13 | -1 | 5 | -4 | 1 | nt | nt
O=C1SC(SCc2ccccc2)=N/C1=C\c1ccco1 | -2 | -20 | -10 | 2 | 6 | 1 | nt | nt
CCOCCCNCC(=O)Nc1ccc(S(=O)(=O)NC(C)CC)cc1 (configuration not stated) | 0 | -11 | 0 | 118* | -2 | 8 | 10 | 12
Cn1cc(/C=C/C(=O)c2ccccc2)c2ccccc21 | -4 | 1 | -2 | 34* | 31 | -2 | 38* | 45*
O=C(O)C1=NOC(CNc2ncc(C(F)(F)F)cc2Cl)C1 (configuration not stated) | -1 | 1 | -5 | 4 | -9 | 1 | nt | nt
CC(Nc1ccc(F)cc1)=[N+](C)CCNS(=O)(=O)c1ccc(Cl)cc1 | 0 | 4 | -1 | -3 | 6 | 4 | nt | nt
C=CCn1c(/N=C/c2ccc(N(C)C)cc2)nc2ccccc21 | -2 | 27 | 1 | 27* | nt | -3 | 110* | 117*
Cc1ccc2nc(CSc3nnc(Cc4cccs4)n3C3CCCCC3)cc(=O)n2c1 | -2 | 2 | -4 | -1 | 4 | 0 | nt | nt
O=c1[nH]c(Nc2ccccc2)cc2cc(Br)ccc12 | -1 | 4 | 4 | 10 | 8 | 2 | nt | nt
O=C(COC(=O)CCCOc1ccc(Cl)cc1Cl)Nc1cccc(Cl)c1 | -4 | 30 | -1 | -1 | -4 | -2 | nt | nt
O=C(CCCN1C(=O)/C(=C\c2cccs2)SC1=S)Nc1cccc(C(=O)O)c1 | -1 | -4 | -2 | 2 | 3 | 7 | nt | nt
Cc1ccc(-c2ccc(/C=N/n3cnnc3)o2)cc1Cl | -2 | 32 | 4 | 62* | -2 | 4 | 2 | 5
CCN(CC)S(=O)(=O)c1cccc(C(=O)NC2=NCCS2)c1 | 0 | -9 | 4 | 2 | -2 | -2 | nt | nt
O=c1c(Cl)c(Cl)cnn1Cc1ccc(F)cc1 | -4 | 4 | 4 | -1 | 4 | -4 | nt | nt
CN(C)c1ccc(N/C=C/C(=O)c2ccc(F)cc2)cc1 | 5 | 5 | 6 | 36* | 46* | -2 | 49* | 59*
N#Cc1ccc(-c2ccco2)nc1SCC(=O)c1ccc(Cl)cc1 | -3 | 2 | -33 | 99* | 48* | 11 | 62* | 67*
SMILES | Rin1-Abl PPI inh | Calb FLC | IDE act | TPT1 inhibitor | Rpn11 block | IDE cell inh | TPT1 inh confirm | RNase T1 inh
CCCCCCCC[n+]1cccc(C(=O)N(CC)CC)c1 | 4 | -10 | 0 | -1 | -5 | 3 | nt | nt
Cc1ccc(S(=O)(=O)CCSc2nc(C)cc(C(F)(F)F)c2C#N)cc1 | -2 | 2 | -2 | 40* | nt | -3 | 58* | 69*
Cc1ccc(Cl)cc1Nc1nc(-c2sc(NC(=O)c3ccco3)nc2C)cs1 | -2 | 8 | -4 | 2 | 9 | -6 | nt | nt
COc1ccc(OCCCC(=O)OC(C)C(=O)Nc2ccc(S(N)(=O)=O)cc2)cc1 (configuration not stated) | 1 | 5 | 4 | 2 | 2 | -7 | nt | nt
FC(F)(F)c1cc(-c2ccccc2)nc(-n2cc(Cl)cn2)n1 | -3 | -11 | 4 | -3 | 1 | 3 | nt | nt
COCCCNC(=O)CCc1nnc2ccc(N3CCC(C)CC3)nn12 | 4 | 0 | 4 | 1 | -8 | 0 | nt | nt
COc1cccc(N/N=C/c2cccc(Br)c2O)c1 | -2 | -7 | -1 | -4 | 7 | -1 | nt | nt
COCCCNC(=S)NNC(=O)c1csc(C)n1 | 5 | -10 | -4 | -3 | 2 | 4 | nt | nt
CC(NC(=O)/C(=C/c1cccc([N+](=O)[O-])c1)NC(=O)c1ccco1)C(=O)O (configuration not stated) | -3 | -7 | -2 | 130* | 2 | 6 | 3 | 8
CC(C)C(=O)Nc1nnc(SCC(=O)NCc2cccs2)s1 | -2 | 1 | 1 | 32* | 5 | 5 | 1 | 2
COc1ccc(C(=O)Nc2cc(C(C)=O)c(/C=C/N(C)C)oc2=O)cc1 | -19 | -12 | -25 | 114* | nt | 10 | 125* | 130*
O=C(Cc1ccc(Cl)c(Cl)c1)Nc1cccc(S(=O)(=O)N2CCOCC2)c1 | -2 | -15 | -1 | 62* | 2 | 4 | 1 | 3
CCN(CC)c1nc(C)c(C(=S)Nc2cc([N+](=O)[O-])ccc2Cl)s1 | -2 | -7 | -11 | 28* | nt | 2 | 61* | 73*
COc1ccccc1C1C([N+](=O)[O-])=CC([N+](=O)[O-])=CN1C (configuration not stated) | -3 | 5 | -5 | 42* | 5 | 1 | 52* | 61*
N#CC1=C(N)Oc2cc(O)c(Cl)cc2C1c1ccccc1F (configuration not stated) | 2 | -1 | -31 | 72* | 24 | 34* | 15 | 26*
COc1cc(/C=C2\CC/C(=C\c3cc(OC)c(OC)c(OC)c3)C2=O)cc(OC)c1OC | -3 | 12 | 2 | 39* | 12 | 1 | 48* | 57*
O=C(CCCCn1c(=O)[nH]c2ccccc2c1=O)N1CCN(c2cccc(C(F)(F)F)c2)CC1 | 4 | 17 | -2 | -6 | 5 | 6 | nt | nt
